According to PubChem BioAssay (NCI):
About 83,000 compounds went through this panel and 20% of them were active in at least one assay; those are over-represented in the sample as a whole.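 For each line, cells grew in 96-well plates with the test compound present at a single concentration for 48 hours.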 A number with no mark means an inactive call. Calls of active or inactive are those of the source. Rule for the calls: active = growth percent below 10; inactive = the rest.

The compounds below were run on NCI/ADR-RES ovarian (assay: NCI-60 one-dose screen, 48 h (100 = growth as untreated, 0 = no growth, -100 = all killed)). Details: 10 µM unless noted.

| SMILES | growth |
| --- | --- |
| NC(=O)N1CCOCC1 | 113% |
| N#Cc1ccc(OC(=O)Nc2c(Cl)cc(Cl)cc2Cl)cc1 | 111% |
| CCOC(=O)/C(C)=C\c1ccc(OC)c(OC)c1 | 100% |
| O=S(Cc1ccccc1)/C(=C/NC(=S)Nc1ccccc1)c1ccccc1 (configuration not stated) | 98.4% |
| C/C(=N\O)c1ccccn1 | 100% |
| CC(C)NC(=O)OCc1c(COC(=O)NC(C)C)c(-c2ccc(Cl)cc2)n2c1CCC2 | 46.5% |
| CC(=O)NNC(=S)/N=C\C(C(=O)c1ccccc1)=C(/O)c1ccccc1 | 99% |
| C=CCS(C)(=O)=O | 104% |
| O=C(NCc1ccccc1)c1cccc([N+](=O)[O-])c1 | 104% |
| c1ccc(-c2ccc3ccccc3c2)cc1 | 105% |
| Cc1ccccc1NC(=O)Oc1ccc(Cl)cc1C(=O)c1ccccc1 | 97% |
| CCC(C)c1c(N)n(S(=O)(=O)c2ccc(C)cc2)oc1=O (configuration not stated) | 120% |
| O=Cc1c(O)c2ccccc2[nH]c1=O | 104% |
| COC(=O)c1ccccc1C(=O)c1c(C)cc(C)cc1C | 102% |
| N=C(N)c1nn(C2OC(CO)C(O)C2O)c2nc[nH]c(=O)c12 (configuration not stated) | -10.4% (active) |
| COc1cccc(C(=O)O)c1OC | 99.4% |
| O=C(O)c1cc(I)ccc1O | 98% |
| CC(=O)NNC(=S)N/C=C/c1c(C)ccc([N+](=O)[O-])c1[N+](=O)[O-] | 97.9% |
| NNc1ncnc2c1ncn2C1OC(CO)C(O)C1O (configuration not stated) | 24.3% |

| SMILES | growth |
| --- | --- |
| C=CCNC(=S)N/C=C(/C(=O)c1ccccc1)c1ccccc1 | 104% |
| Cc1ccc(C2CCCCC2)cc1Br | 97.7% |
| OCCc1ccc(Cl)cc1 | 107% |
| C/C(O)=C(/C=N/C(=S)Nc1ccccc1)C(=O)Nc1ccccc1C | 103% |
| CC1(C)OC(=O)CC1=O | 105% |
| CN(C)CCOC(=O)Nc1ccc(Cc2ccc(NC(=O)OCCN(C)C)cc2)cc1 | 98.5% [100 µM] |
| O=c1nc(Nc2cccc(Cl)c2)oc2cc(Cl)oc(=O)c12 | 89% |
| OCCNc1ccccc1 | 100% |
| O=C(Oc1ccccc1Cl)c1ccc(Cl)cc1Cl | 103% |
| COc1cc(OC)c2cc(C(=O)c3ccc(C#N)cc3)c(=O)oc2c1 | 101% |
| CC(C)C1CCC(C)C(O)C1 (configuration not stated) | 103% |
| O=C(NC1CCCCC1)c1ccc(Cl)cc1 | 101% |
| O=C1C=Cc2ccccc2/C1=C/c1[nH]c(=O)[nH]c1O | 67.8% |
| NC(CO)(CO)c1ccccc1 | 111% |
| Nc1cc(N)ncn1 | 97.6% |
| S=C(Sc1ccc(Cl)cc1)Sc1ccc(Cl)cc1 | 5.64% (active) |
| CCOc1ccc(C(=O)O)cc1 | 105% |
| COc1cccc(C(=O)NNC(=O)c2cccc3ccccc23)c1 | 107% |
